The source of these data is PubChem BioAssay (NCI).

About 83,000 compounds went through this panel and 20% of them were active in at least one assay; those are over-represented in the sample as a whole.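 Each cell line was grown in a 96-well plate and treated with one concentration of compound for 48 hours. Values below 10 were considered active.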 A number with no mark means an inactive call. The source made the active and inactive calls.

Holding throughout (assay): NCI-60 one-dose screen, 48 h (100 = growth as untreated, 0 = no growth, -100 = all killed)
Holding throughout (conditions): 10 µM unless noted

Test [1] has as its system NCI-H23 lung.
For test [2], the system named is NCI-H226 lung.
In test [3] the test system is NCI-H322M lung.
The test system of test [4] is HOP-62 NSCLC.
The subject of test [5] is NCI-H460 lung.
The test system of test [6] is HOP-92 NSCLC.
Test [7] relates to NCI-H522 lung.
Test [8] has as its system A549/ATCC NSCLC.
The test system of test [9] is 786-0 renal.
The test system of test [10] is COLO 205 colon.
The subject of test [11] is DU-145 prostate.
Test [12] relates to K-562 leukemia.
In test [13] the test system is MALME-3M melanoma.
The test system of test [14] is MDA-MB-231 breast.
The subject of test [15] is RXF 393 renal.
For test [16], the system named is SF-268 CNS.
Test [17] deals with SF-295 CNS.
Test [18] deals with SF-539 CNS.
Test [19] deals with UACC-257 melanoma.
Test [20] relates to M14 melanoma.

For `CC(C)CC(=O)Nc1n[nH]c2c1CN(C(=O)C1CCN(C)CC1)C2(C)C`, the growth in test [1] was 0.542% (active); in [2] it was 7.08% (active); in test [3], 24.4%; in test [4] it was -14.3% (active); in test [5], 7.12% (active); in test [6], -3.08% (active). Also, the growth in [7] was -27.9% (active); in [8] it was 7.25% (active); in test [9] it was 3.99% (active); in [10], -76.4% (active); in test [11], 15.2%; in [12], 11.1%. Moreover, the growth in [13] is 34.9%; in [14] it was 8.95% (active); in [15] it was -37.2% (active); in test [16], 12.1%; in [17] it was 41.6%; in test [18] it was -22.3% (active). The values for the growth in [19] and in [20] were 15.5% and 22.2%, respectively.

Take `Clc1ccc(Nc2nccc(Nc3ccc4[nH]ncc4c3)n2)cc1`: the growth in [1] is 45.7%; in test [2] it was 28.2%; in [3], 74.8%; in test [4], 65.5%; in test [5], 41%; in test [6] it was -0.955% (active). Besides, the growth in test [7] is 20.8%; in [8] it was 50.2%; in [9] it was 57.4%; in [10] it was 42.2%; in [11] it was 49.8%; in [12], -7.92% (active). Besides, the growth in test [13] was 87.5%; in [14] it was 68.8%; in test [15], 35.1%; in test [16], 60.4%; in test [17], 70.9%; in test [18], 75.8%. Also, the values for the growth in [19] and in test [20] were 87.6% and 43.8%, respectively.

Turning to `COc1ncc(-c2ccc3nccc(-c4ccnnc4)c3c2)cc1NS(=O)(=O)c1ccc(F)cc1F`, the growth in test [1] is 3.23% (active); in test [2], -4.7% (active); in [3], -31.1% (active); in test [4] it was -14.1% (active); in [5], 5.35% (active); in [6] it was -1.41% (active). Further, the growth is -44% (active) in test [7]; -61.6% (active) in test [8]; 4.21% (active) in [9]; -83.2% (active) in [10]; 10.8% in test [11]; 3.76% (active) in test [12]. The growth in [13] was -34.2% (active); in [14], 5.98% (active); in test [15] it was -58.5% (active); in test [16], 6.46% (active); in test [17], -27.3% (active); in [18] it was -47.2% (active). In addition, the figures for the growth in test [19] and in [20] were -36.2% (active) and -7.62% (active), respectively.

Consider `COc1cc(NC2CCC(=O)N2c2ccc(Cl)cc2Cl)cc(OC)c1OC` (stereo not given), for which the growth was 99.4% in test [1]; 99.9% in test [2]; 97.3% in [3]; 103% in [4]; 102% in test [5]; 83.1% in test [6]. In addition, the growth was 99.9% in test [7]; 99.4% in test [8]; 103% in test [9]; 97.7% in test [10]; 103% in test [11]; 106% in test [12]. For the same compound, the growth in test [13] is 93.3%; in [14], 111%; in test [15] it was 120%; in test [16], 98.7%; in test [17], 101%; in test [18], 101%. In addition, the growth in [19] is 99.1%; in test [20] it was 94.9%.

For the compound `CCCCn1c(C)nc2ccc(Nc3nc(N4CCN(C)CC4)nc4nc[nH]c34)cc21`, the growth in test [1] is 95.5%; in [2], 93%; in test [3] it was 91.3%; in test [4], 90.9%; in [5], 104%; in test [6], 64.8%. Besides, the growth is 87.2% in test [7]; 94.2% in test [8]; 92.8% in test [9]; 87.9% in test [10]; 91.8% in test [11]; 83.2% in test [12]. In addition, the growth in test [13] is 102%; in test [14], 86.2%; in test [15] it was 95%; in [16] it was 73.2%; in test [17], 105%; in [18], 87.6%. Besides, the growth in test [19] is 101%; in test [20] it was 107%.

Consider `COc1cc(F)c(F)c(Nc2ccc(I)cc2F)c1NS(=O)(=O)C1(C[C@H](O)CO)CC1`, for which the growth in [1] is 13%; in test [2], 41.3%; in [3], 14.2%; in [4] it was 25.1%; in [5], 27.8%; in test [6], -19.1% (active). The growth in test [7] is 31.4%; in [8] it was 26.3%; in test [9], 54.5%; in [10] it was -0.628% (active); in test [11] it was 51.2%; in test [12] it was 21.9%. In addition, the growth in test [13] is 0.42% (active); in test [14], 23%; in [15] it was -2.17% (active); in [16], 52.9%; in test [17] it was 59.9%; in test [18], 53.5%. The figures for the growth in test [19] and in [20] were -12.7% (active) and 7.68% (active), respectively.

Turning to `COc1cc(Nc2ncc(F)c(Nc3ccc4c(n3)NC(=O)C(C)(C)O4)n2)cc(OC)c1OC`, the growth in test [1] is 52.1%; in test [2], 12.2%; in [3] it was 41.8%; in [4] it was 27.3%; in [5] it was 65%; in test [6] it was 2.19% (active). Moreover, the growth in test [7] was 6.57% (active); in test [8] it was 26.8%; in test [9] it was 29%; in test [10], 18.9%; in test [11], 48.8%; in test [12], 66.5%. Further, the growth in test [13] is 88.7%; in test [14] it was 41.7%; in test [15], -40.3% (active); in test [16], 29.8%; in test [17] it was 59.9%; in [18], -14.8% (active). Moreover, the growth in [19] is 57.1%; in test [20], 57.5%.

Turning to `COc1ccc(Cl)c(Nc2nc3ccccc3nc2NS(=O)(=O)c2cccc(NC(=O)C(C)(C)N)c2)c1`, the growth in test [1] was 64.5%; in test [2] it was 71.4%; in test [3], 35.1%; in [4], 39.4%; in test [5], 38%; in [6] it was -1.2% (active). Besides, the growth was 49% in [7]; 32.4% in test [8]; 16.7% in test [9]; 21.8% in test [10]; 62.4% in [11]; 63.3% in test [12]. The growth in [13] is 69.5%; in test [14] it was 68.3%; in test [15], -10.2% (active); in test [16], 49.8%; in test [17], 12.2%; in [18], 13.7%. The growth in [19] was 56.9%; in test [20], 51.7%.
